PubChem BioAssay AID1159580 (chemical genetic matrix, 2015)
Values joined by “and” are separate entries in the source; they are usually repeats but may differ in a detail not shown here. Identical values can stand only once. Screen size: about 5,500 compounds; about 2,000 (36%) were called active. About 18% were inconclusive and are not listed. Cut-off read from the data, not from the text of the source: active = normalized growth mostly below about 0.91 (no sharp cut-off); inconclusive = no clear call, values can overlap the other calls; inactive = mostly above about 0.92. This is one part of the list.

Assay: chemical genetic growth profiling, strain panel (AID 1159580);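 note: tested at 20 µM; growth read once vehicle control cultures reached saturation at 30 °C; 1 = growth at the plate median or of vehicle wells; lower values mean less growth of the strain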
Conditions: S. cerevisiae deletion strains, growth OD

Measured: normalized growth

CC12CCC(=O)C=C1CCC1C2[C@@H](O)CC2(C)C1CC[C@]2(O)C(=O)COP(=O)(O)O (stereo partly drawn)
inactive: locus YAL013W, strain DEP1, hits give low values 1.02 | locus YAL021C, strain ccr4, hits give low values 1 | locus YAL026C, strain drs2, hits give low values 0.999 | locus YAL030W, strain snc1, hits give low values 1.01 | locus YBL061C, strain skt5, hits give low values 0.998 | locus YBR009C, strain hhf1, hits give low values 0.994 | locus YBR021W, strain FUR4, hits give low values 1.02 | locus YBR023C, strain chs3, hits give low values 0.992 | locus YBR171W, strain sec66, hits give low values 1 | locus YBR229C, strain ROT2, hits give low values 1.01 | locus YBR231C, strain swc5, hits give low values 0.989 | locus YBR279W, strain paf1, hits give low values 1 | locus YCL011C, strain gbp2, hits give low values 0.991 | locus YCL016C, strain dcc1, hits give low values 0.973 | locus YCL029C, strain bik1, hits give low values 1.01 | locus YCL061C, strain MRC1, hits give low values 0.999 | locus YCL069W, strain vba3, hits give low values 1.01 | locus YCR088W, strain abp1, hits give low values 0.995 | locus YDL005C, strain med2, hits give low values 0.997 | locus YDL035C, strain GPR1, hits give low values 1.01 | locus YDL040C, strain nat1, hits give low values 1.01 | locus YDL074C, strain BRE1, hits give low values 1.02 | locus YDL101C, strain DUN1, hits give low values 1.01 | locus YDL185W, strain tfp1, hits give low values 1 | locus YDL192W, strain arf1, hits give low values 1.01 | locus YDR001C, strain nth1, hits give low values 0.996 | locus YDR069C, strain doa4, hits give low values 1.01 | locus YDR101C, strain arx1, hits give low values 1.03 | locus YDR137W, strain rgp1, hits give low values 0.992 | locus YDR150W, strain NUM1, hits give low values 1.02 | locus YDR159W, strain sac3, hits give low values 1 | locus YDR162C, strain NBP2, hits give low values 1.01 | locus YDR195W, strain ref2 0.992 | locus YDR297W, strain sur2, hits give low values 0.996 | locus YDR318W, strain mcm21, hits give low values 0.999 | locus YDR334W, strain swr1, hits give low values 0.998 | locus YDR335W, strain msn5, hits give low values 1.01 | locus YDR388W, hits give low values 1 | locus YDR392W, strain spt3, hits give low values 0.928 | locus YDR502C, strain sam2, hits give low values 1 | locus YEL003W, strain gim4, hits give low values 1 | locus YEL037C, strain rad23, hits give low values 1.01 | locus YEL061C, strain CIN8 (second series), hits give low values 1 | locus YEL061C, strain CIN8, hits give low values 1.02 | locus YER015W, strain faa2, hits give low values 1 | locus YER016W, strain bim1, hits give low values 1 | locus YER110C, hits give low values 1.01 | locus YER111C, strain swi4, hits give low values 1 | locus YER155C, strain BEM2 (second series), hits give low values 1.01 | locus YER155C, strain BEM2, hits give low values 1.01 | locus YER167W, strain BCK2, hits give low values 1.01 | locus YFR010W, strain ubp6, hits give low values 1.01 | locus YGL078C, strain dbp3, hits give low values 0.994 | locus YGL086W, strain mad1, hits give low values 1 | locus YGL167C, strain pmr1, hits give low values 0.996 | locus YGL173C, strain kem1, hits give low values 0.995 | locus YGL227W, strain vid30, hits give low values 0.996 | locus YGL240W, strain doc1, hits give low values 1.01 | locus YGL248W, strain PDE1, hits give low values 1 | locus YGL253W, strain hxk2, hits give low values 1.01 | locus YGR078C, strain PAC10, hits give low values 1.01 | locus YGR135W, strain pre9, hits give low values 0.997 | locus YGR229C, strain SMI1, hits give low values 1.02 | locus YGR252W, strain gcn5, hits give low values 0.958 | locus YHR013C, strain ard1, hits give low values 0.991 | locus YHR027C, strain rpn1, hits give low values 0.994 | locus YHR030C, strain SLT2, hits give low values 1.02 and 0.987 | locus YHR079C, strain IRE1 (second series), hits give low values 1 | locus YHR079C, strain IRE1, hits give low values 0.96 | locus YHR094C, strain hxt1, hits give low values 1.01 | locus YHR129C, strain ARP1, hits give low values 1.01 | locus YHR142W, strain chs7, hits give low values 0.993 | locus YHR200W, strain rpn10, hits give low values 1.01 | locus YIL066C, strain RNR3, hits give low values 1.02 | locus YIL073C, strain SPO22, hits give low values 1.01 | locus YIL125W, strain kgd1, hits give low values 0.985 | locus YIR030C, strain dcg1, hits give low values 1.01 | locus YJL092W, strain hpr5, hits give low values 1 | locus YJL095W, strain BCK1 (second series), hits give low values 0.995 | locus YJL095W, strain BCK1, hits give low values 1.01 and 0.981 | locus YJL115W, strain asf1, hits give low values 0.997 | locus YJL129C, strain trk1, hits give low values 1.01 | locus YJL134W, strain LCB3, hits give low values 1.01 | locus YJL154C, strain vps35, hits give low values 1 | locus YJL164C, strain tpk1, hits give low values 0.995 | locus YJL166W, strain qcr8, hits give low values 0.986 | locus YJL168C, strain set2, hits give low values 0.998 | locus YJL187C, strain SWE1 (second series), hits give low values 1.01 | locus YJL187C, strain SWE1, hits give low values 1 | locus YJR043C, strain POL32, hits give low values 1.02 | locus YJR066W, strain TOR1, hits give low values 0.917 | locus YKL009W, strain mrt4, hits give low values 1.01 | locus YKL068W, hits give low values 1.01 | locus YKL085W, strain MDH1 (second series), hits give low values 1 | locus YKL085W, strain MDH1, hits give low values 1 | locus YKL160W, strain elf1, hits give low values 0.985 | locus YKL190W, strain CNB1, hits give low values 1.02 | locus YKR001C, strain vps1, hits give low values 0.997 | locus YKR026C, strain gcn3, hits give low values 1.01 | locus YKR091W, strain srl3, hits give low values 1 | locus YLL001W, strain dnm1, hits give low values 0.982 | locus YLL026W, hits give low values 1 | locus YLL041C, strain sdh2, hits give low values 0.997 | locus YLR027C, strain aat2, hits give low values 1.01 | locus YLR039C, strain RIC1, hits give low values 0.976 | locus YLR058C, strain SHM2, hits give low values 1 | locus YLR102C, strain apc9, hits give low values 0.998 | locus YLR113W, strain HOG1, hits give low values 1 | locus YLR221C, strain rsa3, hits give low values 0.986 | locus YLR258W, strain gsy2, hits give low values 1.03 | locus YLR262C, strain YPT6 (second series), hits give low values 0.987 | locus YLR262C, strain YPT6, hits give low values 1.06 | locus YLR268W, strain sec22, hits give low values 0.993 | locus YLR320W, strain mms22, hits give low values 0.994 | locus YLR330W, strain CHS5, hits give low values 1.01 | locus YLR342W, strain FKS1 (second series), hits give low values 1 | locus YLR342W, strain FKS1, hits give low values 1 | locus YLR357W, strain rsc2, hits give low values 0.998 | locus YLR370C, strain arc18, hits give low values 1.01 | locus YLR371W, strain rom2, hits give low values 0.994 | locus YLR384C, strain iki3, hits give low values 0.995 | locus YLR418C, strain cdc73, hits give low values 0.982 | locus YML016C, strain PPZ1, hits give low values 1 | locus YML032C, strain rad52, hits give low values 0.991 | locus YML120C, strain ndi1, hits give low values 0.995 | locus YML124C, strain tub3, hits give low values 0.999 | locus YMR058W, strain fet3, hits give low values 0.998 | locus YMR078C, strain ctf18, hits give low values 1 | locus YMR125W, strain sto1, hits give low values 0.997 | locus YMR129W, hits give low values 1 | locus YMR205C, strain PFK2, hits give low values 0.983 | locus YMR223W, strain ubp8, hits give low values 0.993 | locus YMR231W, strain pep5, hits give low values 1 | locus YMR263W, strain SAP30, hits give low values 1.02 | locus YMR307W, strain GAS1, hits give low values 0.988 | locus YNL067W, strain RPL9B, hits give low values 1.02 | locus YNL071W, strain lat1, hits give low values 1 | locus YNL128W, strain TEP1, hits give low values 1.03 | locus YNL183C, strain NPR1, hits give low values 0.951 | locus YNL209W, strain ssb2, hits give low values 1 | locus YNL233W, strain BNI4, hits give low values 1.01 | locus YNL248C, strain rpa49, hits give low values 1.01 | locus YNL250W, strain rad50, hits give low values 1 | locus YNL271C, strain bni1, hits give low values 1 | locus YNL298W, strain CLA4, hits give low values 0.992 | locus YNL307C, strain MCK1, hits give low values 1 | locus YNL322C, strain KRE1 (second series), hits give low values 0.999 | locus YNR049C, strain mso1, hits give low values 0.995 | locus YNR052C, strain pop2, hits give low values 0.998 | locus YOL012C, strain htz1 0.651 | locus YOL147C, strain pex11, hits give low values 1.01 | locus YOR001W, strain rrp6, hits give low values 0.989 | locus YOR061W, strain CKA2, hits give low values 1 | locus YOR069W, strain VPS5, hits give low values 1.01 | locus YOR070C, strain gyp1, hits give low values 0.999 | locus YOR080W, strain dia2, hits give low values 0.999 | locus YOR083W, strain WHI5, hits give low values 0.993 | locus YOR106W, strain vam3, hits give low values 0.976 | locus YOR136W, strain idh2, hits give low values 0.995 | locus YOR144C, strain elg1, hits give low values 1 | locus YOR184W, strain ser1, hits give low values 0.992 | locus YOR231W, strain MKK1, hits give low values 0.981 | locus YOR265W, strain rbl2, hits give low values 1 | locus YOR270C, strain vph1, hits give low values 1.01 | locus YOR290C, strain snf2, hits give low values 0.914 | locus YOR316C, strain cot1, hits give low values 1.01 | locus YPL051W, strain arl3, hits give low values 0.986 | locus YPL055C, strain LGE1, hits give low values 1.01 | locus YPL078C, strain atp4, hits give low values 0.995 | locus YPL106C, strain sse1, hits give low values 0.969 | locus YPL240C, strain hsp82, hits give low values 0.991 | locus YPL241C, strain CIN2, hits give low values 1.01 | locus YPL256C, strain CLN2, hits give low values 0.957 | locus YPR119W, strain clb2, hits give low values 1 | locus YPR141C, strain kar3, hits give low values 1.01 | locus YPR163C, strain tif3, hits give low values 1.01 | locus YPR167C, strain met16, hits give low values 0.998 | strain wtn01, hits give low values 1
